Measured values as given in PubChem BioAssay (NCATS).
Inconclusive results are not listed. The source made the active and inactive calls. The call rests on the fitted dose curve; in most records, active means well fitted curve in the direction sought with a large enough effect; inconclusive means small, poorly fitted or top-dose-only effect, or another doubt; inactive means no such curve, though single readings can be large; an effect the other way counts as inactive or inconclusive.

Tests used:
[1] = qHTS of pediatric cancer cell lines to identify multiple opportunities for drug repurposing: Primary screen for BT-37 cells (AID 1347094); further: series mostly up to about 57 µM
Procedure, shortened: (§1)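 Quantitative HTS format: each compound titrated (MIPE 11 points from 0.78 nM, NPC 8 points from 0.59 nM) onto cells plated 5 hours earlier. After 48 h at 37 degrees C, CellTiter-Glo luminescence was recorded.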

[2] = qHTS of pediatric cancer cell lines to identify multiple opportunities for drug repurposing: Primary screen for NB-EBc1 cells (AID 1347095)
Procedure, shortened: as §1

[3] = qHTS of pediatric cancer cell lines to identify multiple opportunities for drug repurposing: Primary screen for U-2 OS cells (AID 1347096); further: nearly all actives have a fitted effect of over 50% in size
Procedure, shortened: (§2)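 Cells (500-1,000/well) rested 5 h, then received compounds for 48 h; metabolically active cells were measured by CellTiter-Glo luminescence. Final concentrations spanned up to 46 µM (MIPE, 11-point) or 0.59 nM-46 µM (NPC, 8-point) in primary screens, 11-point in follow-ups.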

[4] = qHTS of pediatric cancer cell lines to identify multiple opportunities for drug repurposing: Primary screen for Saos-2 cells (AID 1347097); further: nearly all actives have a fitted effect of over 40% in size
Procedure, shortened: as §1

[5] = qHTS of pediatric cancer cell lines to identify multiple opportunities for drug repurposing: Primary screen for SK-N-SH cells (AID 1347098);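 further: DMSO served as neutral control and bortezomib at 2.3 µM as positive control; nearly all actives have a fitted effect of over 65% in size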
Procedure, shortened: as §2

[6] = qHTS of pediatric cancer cell lines to identify multiple opportunities for drug repurposing: Primary screen for NB1643 cells (AID 1347099); further: nearly all actives have a fitted effect of over 50% in size
Procedure, shortened: as §1

[7] = qHTS of pediatric cancer cell lines to identify multiple opportunities for drug repurposing: Primary screen for LAN-5 cells (AID 1347100)
Procedure, shortened: as §2

[8] = qHTS of pediatric cancer cell lines to identify multiple opportunities for drug repurposing: Primary screen for BT-12 cells (AID 1347101); further: nearly all actives have a fitted effect of over 25% in size
Procedure, shortened: as §2

[9] = qHTS of pediatric cancer cell lines to identify multiple opportunities for drug repurposing: Primary screen for Rh18 cells (AID 1347102); further: nearly all actives have a fitted effect of over 65% in size
Procedure, shortened: as §2

[10] = qHTS of pediatric cancer cell lines to identify multiple opportunities for drug repurposing: Primary screen for OHS-50 cells (AID 1347103); further: nearly all actives have a fitted effect of over 40% in size
Procedure, shortened: as §2

Measured: outcome

CC(=O)OC(C)OC(=O)C(C)c1ccc(-c2ccccc2)c(F)c1 (stereo not given)
inactive: all assays above

CN1Cc2c(N)cccc2C(c2ccccc2)C1 (stereo not given)
inactive: all assays above
